Experimental findings from paper PMC7862700, “An all-to-all approach to the identification of sequence-specific readers for epigenetic DNA modifications on cytosine” are described below.

Holding throughout (test): DAPPL (digital affinity profiling via proximity ligation, sequencing); 10 mM Tris-HCl pH 7.5, 50 mM NaCl, 1 mM DTT, 4% glycerol, room temperature, 30 min; GST-TFs on glutathione beads, 16-mer random dsDNA library, 0.1% formaldehyde crosslink after washing; high values mean tight binding
Conditions in all cases: protein: recombinant; tags: N-terminal GST; dsDNA, one strand shown

The target in assay [1] is T1, FLI1 (Homo sapiens, UniProt Q01543 1-452).
T1 sequence: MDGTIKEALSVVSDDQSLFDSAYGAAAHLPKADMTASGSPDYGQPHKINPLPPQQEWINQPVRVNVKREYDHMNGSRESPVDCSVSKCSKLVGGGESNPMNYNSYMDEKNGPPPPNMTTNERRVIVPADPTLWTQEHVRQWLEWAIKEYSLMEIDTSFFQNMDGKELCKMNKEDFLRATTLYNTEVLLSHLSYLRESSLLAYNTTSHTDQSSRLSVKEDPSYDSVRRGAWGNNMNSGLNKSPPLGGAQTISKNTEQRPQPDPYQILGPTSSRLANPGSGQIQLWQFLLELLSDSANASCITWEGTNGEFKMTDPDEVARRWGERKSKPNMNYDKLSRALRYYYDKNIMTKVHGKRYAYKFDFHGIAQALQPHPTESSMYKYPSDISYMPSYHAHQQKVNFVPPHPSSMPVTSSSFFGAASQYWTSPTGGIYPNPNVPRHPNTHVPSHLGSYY
Summed up: (§1)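 Human transcription factors fused to GST were expressed in yeast, captured on glutathione beads, given DNA barcodes and pooled with a GST-only negative control. Pools were incubated with 200 nmole of a 16-mer random double-stranded DNA library in Tris/NaCl/DTT/glycerol buffer at room temperature for 30 min. They were then washed, crosslinked with 0.1% formaldehyde, proximity-ligated (BsaI/T4 ligase, 1 h, 37 °C), PCR-amplified and sequenced on an Illumina NextSeq500. Binding signal is each 6-mer's read frequency for a factor divided by its frequency for the GST control.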

Assay [2] has as its target T2, EHF (Homo sapiens, UniProt Q9NZC4 1-300).
T2 sequence: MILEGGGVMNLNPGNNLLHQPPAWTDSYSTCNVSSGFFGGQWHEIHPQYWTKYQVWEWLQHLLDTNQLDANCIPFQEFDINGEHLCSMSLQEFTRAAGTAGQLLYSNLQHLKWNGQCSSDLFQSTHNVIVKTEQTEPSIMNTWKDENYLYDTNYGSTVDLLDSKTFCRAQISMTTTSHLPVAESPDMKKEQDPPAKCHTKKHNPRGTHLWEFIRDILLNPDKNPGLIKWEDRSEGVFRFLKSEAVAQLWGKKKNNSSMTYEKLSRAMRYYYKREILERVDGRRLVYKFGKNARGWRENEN
Summed up: as §1

Assay [3] has as its target T3, SPIC (Homo sapiens, UniProt Q8N5J4 1-248).
T3 sequence: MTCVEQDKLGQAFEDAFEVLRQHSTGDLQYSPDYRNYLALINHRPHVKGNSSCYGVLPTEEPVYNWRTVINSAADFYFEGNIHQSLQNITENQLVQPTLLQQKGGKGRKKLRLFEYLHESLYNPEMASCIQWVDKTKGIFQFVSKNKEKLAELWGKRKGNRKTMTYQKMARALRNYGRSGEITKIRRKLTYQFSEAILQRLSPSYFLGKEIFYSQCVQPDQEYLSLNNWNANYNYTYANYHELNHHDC
Put shortly: as §1

The target of assay [4] is ELF4 (Homo sapiens, UniProt Q99607 1-663). Put shortly:
as §1

Assay [5] addresses T4, ELK4 (Homo sapiens, UniProt P28324-2 1-405).
T4 sequence: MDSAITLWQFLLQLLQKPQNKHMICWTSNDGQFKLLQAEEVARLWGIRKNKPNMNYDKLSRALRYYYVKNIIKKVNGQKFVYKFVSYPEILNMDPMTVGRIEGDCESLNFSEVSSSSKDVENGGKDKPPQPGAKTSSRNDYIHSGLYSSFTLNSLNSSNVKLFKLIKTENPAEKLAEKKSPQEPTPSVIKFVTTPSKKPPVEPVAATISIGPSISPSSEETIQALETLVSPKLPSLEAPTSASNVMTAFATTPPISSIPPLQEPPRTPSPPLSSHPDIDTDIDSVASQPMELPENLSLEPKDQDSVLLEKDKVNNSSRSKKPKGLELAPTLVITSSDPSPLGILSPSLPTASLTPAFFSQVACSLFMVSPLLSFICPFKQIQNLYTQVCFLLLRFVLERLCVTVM
Summed up: as §1

Assay [6] deals with T5, ELF3 (Homo sapiens, UniProt P78545 1-371).
T5 sequence: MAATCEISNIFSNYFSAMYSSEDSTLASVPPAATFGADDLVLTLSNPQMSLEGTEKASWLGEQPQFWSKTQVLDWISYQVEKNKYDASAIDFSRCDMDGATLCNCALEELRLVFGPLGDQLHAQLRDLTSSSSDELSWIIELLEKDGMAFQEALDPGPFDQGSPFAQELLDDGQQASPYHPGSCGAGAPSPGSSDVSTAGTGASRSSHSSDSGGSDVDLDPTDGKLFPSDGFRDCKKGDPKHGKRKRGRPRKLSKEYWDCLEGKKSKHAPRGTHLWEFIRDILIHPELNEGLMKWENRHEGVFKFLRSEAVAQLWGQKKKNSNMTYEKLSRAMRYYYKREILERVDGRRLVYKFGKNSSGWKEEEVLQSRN
Put shortly: as §1

Assay [7] deals with ETV1 (Homo sapiens, UniProt P50549 1-477). Put shortly:
as §1

The target in assay [8] is T6, ERF (Homo sapiens, UniProt P50548 1-548).
T6 sequence: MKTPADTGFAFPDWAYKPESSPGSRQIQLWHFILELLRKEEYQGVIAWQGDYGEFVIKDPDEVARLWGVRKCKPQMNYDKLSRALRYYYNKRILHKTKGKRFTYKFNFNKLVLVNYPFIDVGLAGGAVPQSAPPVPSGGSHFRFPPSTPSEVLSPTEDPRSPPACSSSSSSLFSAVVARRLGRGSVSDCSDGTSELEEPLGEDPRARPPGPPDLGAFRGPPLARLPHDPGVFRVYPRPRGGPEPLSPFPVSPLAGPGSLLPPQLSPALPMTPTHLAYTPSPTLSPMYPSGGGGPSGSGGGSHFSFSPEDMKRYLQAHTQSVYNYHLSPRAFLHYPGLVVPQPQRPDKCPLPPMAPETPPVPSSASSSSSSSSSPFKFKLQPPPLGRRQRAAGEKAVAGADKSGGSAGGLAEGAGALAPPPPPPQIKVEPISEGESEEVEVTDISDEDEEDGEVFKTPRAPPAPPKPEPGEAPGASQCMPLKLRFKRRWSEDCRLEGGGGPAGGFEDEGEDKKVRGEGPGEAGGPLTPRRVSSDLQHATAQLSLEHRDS
Put shortly:
as §1

Assay [9] has as its target T7, ETV3L (Homo sapiens, UniProt Q6ZN32 1-361).
T7 sequence: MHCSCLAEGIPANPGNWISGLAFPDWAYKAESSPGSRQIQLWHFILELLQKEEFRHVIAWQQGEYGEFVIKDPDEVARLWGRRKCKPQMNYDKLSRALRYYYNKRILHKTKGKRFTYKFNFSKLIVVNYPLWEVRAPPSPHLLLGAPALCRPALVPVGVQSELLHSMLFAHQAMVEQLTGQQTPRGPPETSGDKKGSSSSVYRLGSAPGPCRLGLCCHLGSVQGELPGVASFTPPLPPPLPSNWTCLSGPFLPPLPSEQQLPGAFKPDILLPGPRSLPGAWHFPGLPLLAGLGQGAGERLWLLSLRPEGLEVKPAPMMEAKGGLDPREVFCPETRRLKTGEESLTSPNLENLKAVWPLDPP
Summed up:
as §1

Assay [10] addresses T8, ETV3 (Homo sapiens, UniProt P41162-2 1-143).
T8 sequence: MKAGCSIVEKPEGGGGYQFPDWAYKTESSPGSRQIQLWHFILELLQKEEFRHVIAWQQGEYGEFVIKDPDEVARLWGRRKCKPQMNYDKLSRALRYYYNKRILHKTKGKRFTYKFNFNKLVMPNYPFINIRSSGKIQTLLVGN
Put shortly: as §1

Assay [11] addresses ETV6 (Homo sapiens, UniProt P41212 1-452). Put shortly:
as §1

Assay [12] concerns the target T9, ELK1 (Homo sapiens, UniProt P19419 1-428).
T9 sequence: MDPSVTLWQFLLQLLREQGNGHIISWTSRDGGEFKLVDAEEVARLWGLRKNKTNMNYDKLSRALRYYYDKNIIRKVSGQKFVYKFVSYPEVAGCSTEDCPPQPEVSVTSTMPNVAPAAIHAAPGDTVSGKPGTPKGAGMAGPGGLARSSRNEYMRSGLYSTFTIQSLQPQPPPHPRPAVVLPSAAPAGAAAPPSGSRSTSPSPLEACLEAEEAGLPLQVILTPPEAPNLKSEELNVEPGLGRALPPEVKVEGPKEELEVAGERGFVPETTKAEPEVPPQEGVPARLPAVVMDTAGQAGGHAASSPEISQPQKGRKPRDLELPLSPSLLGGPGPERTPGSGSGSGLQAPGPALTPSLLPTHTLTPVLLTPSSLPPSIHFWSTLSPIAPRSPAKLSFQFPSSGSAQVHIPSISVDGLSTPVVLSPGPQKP
Summed up:
as §1

For assay [13], the target named is T10, GABPA (Homo sapiens, UniProt Q06546 1-454).
T10 sequence: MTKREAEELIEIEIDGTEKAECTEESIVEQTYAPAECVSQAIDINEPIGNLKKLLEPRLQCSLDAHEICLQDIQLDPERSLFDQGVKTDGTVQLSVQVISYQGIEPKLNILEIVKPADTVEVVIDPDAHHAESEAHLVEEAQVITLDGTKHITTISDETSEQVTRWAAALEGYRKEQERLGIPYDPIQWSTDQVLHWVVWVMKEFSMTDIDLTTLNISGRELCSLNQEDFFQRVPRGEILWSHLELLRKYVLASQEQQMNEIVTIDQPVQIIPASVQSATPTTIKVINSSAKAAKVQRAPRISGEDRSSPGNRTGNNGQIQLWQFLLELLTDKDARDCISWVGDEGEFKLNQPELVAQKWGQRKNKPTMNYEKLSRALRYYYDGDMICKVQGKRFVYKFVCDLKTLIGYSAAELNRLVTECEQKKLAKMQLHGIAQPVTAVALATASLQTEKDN
Put shortly:
as §1

Assay [14] addresses ELF1 (Homo sapiens, UniProt P32519 1-619). Summed up:
as §1

Assay [15] concerns the target T11, ETV7 (Homo sapiens, UniProt Q9Y603 1-341).
T11 sequence: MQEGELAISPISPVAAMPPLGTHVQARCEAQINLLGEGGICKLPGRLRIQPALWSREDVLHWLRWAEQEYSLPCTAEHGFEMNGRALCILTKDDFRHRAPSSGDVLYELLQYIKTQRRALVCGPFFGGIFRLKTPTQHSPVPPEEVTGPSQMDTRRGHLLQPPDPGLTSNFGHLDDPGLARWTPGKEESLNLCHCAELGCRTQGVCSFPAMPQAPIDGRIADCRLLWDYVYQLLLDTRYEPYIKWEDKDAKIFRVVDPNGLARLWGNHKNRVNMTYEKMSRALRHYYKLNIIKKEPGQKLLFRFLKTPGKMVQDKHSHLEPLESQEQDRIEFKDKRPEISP
Put shortly: as §1

Chain of ELF4 (Q99607 whole entry): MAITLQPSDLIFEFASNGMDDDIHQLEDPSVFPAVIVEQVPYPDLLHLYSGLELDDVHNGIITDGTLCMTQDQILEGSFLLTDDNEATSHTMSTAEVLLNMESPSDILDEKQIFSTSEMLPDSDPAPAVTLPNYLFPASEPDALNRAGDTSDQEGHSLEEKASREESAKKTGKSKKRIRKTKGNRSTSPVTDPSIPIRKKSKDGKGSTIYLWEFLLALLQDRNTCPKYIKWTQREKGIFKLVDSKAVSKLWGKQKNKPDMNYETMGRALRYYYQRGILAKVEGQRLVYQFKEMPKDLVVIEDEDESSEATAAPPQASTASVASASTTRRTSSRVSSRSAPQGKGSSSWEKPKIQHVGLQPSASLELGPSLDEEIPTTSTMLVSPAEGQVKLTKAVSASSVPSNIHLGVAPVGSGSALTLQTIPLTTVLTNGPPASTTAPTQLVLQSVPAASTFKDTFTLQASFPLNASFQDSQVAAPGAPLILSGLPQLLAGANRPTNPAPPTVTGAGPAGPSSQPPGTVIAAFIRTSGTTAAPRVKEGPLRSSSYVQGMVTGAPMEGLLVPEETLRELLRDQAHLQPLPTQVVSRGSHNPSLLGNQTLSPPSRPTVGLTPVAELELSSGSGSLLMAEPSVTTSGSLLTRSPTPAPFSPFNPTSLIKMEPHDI
Chain of ETV6 (P41212 whole entry): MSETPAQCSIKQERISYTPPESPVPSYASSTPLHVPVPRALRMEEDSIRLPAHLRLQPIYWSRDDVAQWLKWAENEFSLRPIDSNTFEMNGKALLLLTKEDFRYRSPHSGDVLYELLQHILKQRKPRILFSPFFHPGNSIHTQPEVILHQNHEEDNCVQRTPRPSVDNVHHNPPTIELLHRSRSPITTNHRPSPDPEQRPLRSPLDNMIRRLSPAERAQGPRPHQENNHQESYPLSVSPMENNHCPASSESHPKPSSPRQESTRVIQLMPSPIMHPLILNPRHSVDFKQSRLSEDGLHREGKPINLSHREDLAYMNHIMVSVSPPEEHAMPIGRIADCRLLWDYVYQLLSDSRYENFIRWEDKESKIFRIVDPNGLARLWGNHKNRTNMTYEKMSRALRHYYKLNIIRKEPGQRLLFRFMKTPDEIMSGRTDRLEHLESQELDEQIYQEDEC
Chain of ELF1 (P32519 whole entry): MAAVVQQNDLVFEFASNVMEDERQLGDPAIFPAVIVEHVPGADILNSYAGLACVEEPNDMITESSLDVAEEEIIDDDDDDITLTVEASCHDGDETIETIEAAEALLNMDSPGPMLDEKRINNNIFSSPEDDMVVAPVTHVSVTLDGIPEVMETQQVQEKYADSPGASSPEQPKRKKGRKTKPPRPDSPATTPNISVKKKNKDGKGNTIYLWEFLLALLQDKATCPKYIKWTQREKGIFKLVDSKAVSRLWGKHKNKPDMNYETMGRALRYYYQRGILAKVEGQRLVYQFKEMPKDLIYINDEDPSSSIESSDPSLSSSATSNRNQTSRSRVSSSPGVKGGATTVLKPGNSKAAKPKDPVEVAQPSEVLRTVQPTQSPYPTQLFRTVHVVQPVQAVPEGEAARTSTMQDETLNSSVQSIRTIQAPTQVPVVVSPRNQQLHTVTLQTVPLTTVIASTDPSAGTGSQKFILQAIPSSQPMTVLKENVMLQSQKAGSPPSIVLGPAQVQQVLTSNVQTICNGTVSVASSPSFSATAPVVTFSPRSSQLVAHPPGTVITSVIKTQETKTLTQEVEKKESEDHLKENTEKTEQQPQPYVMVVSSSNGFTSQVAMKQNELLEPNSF
Chain of ETV1 (P50549 whole entry): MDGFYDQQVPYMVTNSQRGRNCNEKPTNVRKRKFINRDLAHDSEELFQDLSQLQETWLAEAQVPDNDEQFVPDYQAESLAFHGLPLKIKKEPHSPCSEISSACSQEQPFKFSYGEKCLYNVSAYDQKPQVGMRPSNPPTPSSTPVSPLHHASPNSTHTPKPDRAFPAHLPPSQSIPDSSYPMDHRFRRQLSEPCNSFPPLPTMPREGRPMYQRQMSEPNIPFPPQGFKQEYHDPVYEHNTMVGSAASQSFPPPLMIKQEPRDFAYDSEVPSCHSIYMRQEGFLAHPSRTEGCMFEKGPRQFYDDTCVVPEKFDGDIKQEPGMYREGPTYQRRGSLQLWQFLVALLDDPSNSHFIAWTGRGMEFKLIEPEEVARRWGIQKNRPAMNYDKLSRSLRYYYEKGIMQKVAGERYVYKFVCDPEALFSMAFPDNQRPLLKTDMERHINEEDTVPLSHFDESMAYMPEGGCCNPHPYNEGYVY

For the sequence GCTAGG, the binding signal in assay [1] is 1.01 fold enrichment (6-mer frequency, TF over GST control); in assay [2], 1.12 fold enrichment (6-mer frequency, TF over GST control); in assay [3] it was 1.03 fold enrichment (6-mer frequency, TF over GST control); in [4], 1.06 fold enrichment (6-mer frequency, TF over GST control); in assay [5], 1.08 fold enrichment (6-mer frequency, TF over GST control); in assay [6], 1.14 fold enrichment (6-mer frequency, TF over GST control). Further, the binding signal is 1 fold enrichment (6-mer frequency, TF over GST control) in assay [7]; 1.01 fold enrichment (6-mer frequency, TF over GST control) in [8]; 1.06 fold enrichment (6-mer frequency, TF over GST control) in assay [9]; 1.03 fold enrichment (6-mer frequency, TF over GST control) in assay [10]; 1.07 fold enrichment (6-mer frequency, TF over GST control) in assay [11].

Regarding CACCTA, the binding signal is 1.06 fold enrichment (6-mer frequency, TF over GST control) in assay [1]; 1.01 fold enrichment (6-mer frequency, TF over GST control) in [12]; 1.04 fold enrichment (6-mer frequency, TF over GST control) in [13]; 1.02 fold enrichment (6-mer frequency, TF over GST control) in [14]; 1.05 fold enrichment (6-mer frequency, TF over GST control) in assay [2]; 1.09 fold enrichment (6-mer frequency, TF over GST control) in [3]. Also, the binding signal in [4] is 1.1 fold enrichment (6-mer frequency, TF over GST control); in [5], 1 fold enrichment (6-mer frequency, TF over GST control); in assay [6], 1.18 fold enrichment (6-mer frequency, TF over GST control); in assay [8], 1.06 fold enrichment (6-mer frequency, TF over GST control); in assay [15] it was 1.08 fold enrichment (6-mer frequency, TF over GST control); in assay [11], 1.02 fold enrichment (6-mer frequency, TF over GST control).
